From PubChem BioAssay
Several values for one entry are separate records, joined by “and”; a condition that tells them apart may be missing. Identical values can stand only once. Inconclusive results are not listed. Activity calls are given as the source filed them. Unless noted, no stated cut-off is given here; in the data, active means inhibition above about 80%; inactive means the rest.

Columns and labels:
[1] = target: Mitogen-activated protein kinase 7 (Homo sapiens) (UniProt Q13164); assay: Gal4-ERK5 driven luciferase induction – cell-based, HTS, primary screen (AID 1508626;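 active means luciferase signal above three times the same-plate solvent-only control wells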;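 further: luciferase driven by Gal4-ERK5 fusion binding five Gal4 sites before minimal TATA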); details: HeLa Gal4-ERK5 transactivation, 18 h, at 5 µM, stronger effect = higher value
Mitogen-activated protein kinase 7 (Homo sapiens), sequence (Q13164 whole entry, looked up, the tested form may be a part): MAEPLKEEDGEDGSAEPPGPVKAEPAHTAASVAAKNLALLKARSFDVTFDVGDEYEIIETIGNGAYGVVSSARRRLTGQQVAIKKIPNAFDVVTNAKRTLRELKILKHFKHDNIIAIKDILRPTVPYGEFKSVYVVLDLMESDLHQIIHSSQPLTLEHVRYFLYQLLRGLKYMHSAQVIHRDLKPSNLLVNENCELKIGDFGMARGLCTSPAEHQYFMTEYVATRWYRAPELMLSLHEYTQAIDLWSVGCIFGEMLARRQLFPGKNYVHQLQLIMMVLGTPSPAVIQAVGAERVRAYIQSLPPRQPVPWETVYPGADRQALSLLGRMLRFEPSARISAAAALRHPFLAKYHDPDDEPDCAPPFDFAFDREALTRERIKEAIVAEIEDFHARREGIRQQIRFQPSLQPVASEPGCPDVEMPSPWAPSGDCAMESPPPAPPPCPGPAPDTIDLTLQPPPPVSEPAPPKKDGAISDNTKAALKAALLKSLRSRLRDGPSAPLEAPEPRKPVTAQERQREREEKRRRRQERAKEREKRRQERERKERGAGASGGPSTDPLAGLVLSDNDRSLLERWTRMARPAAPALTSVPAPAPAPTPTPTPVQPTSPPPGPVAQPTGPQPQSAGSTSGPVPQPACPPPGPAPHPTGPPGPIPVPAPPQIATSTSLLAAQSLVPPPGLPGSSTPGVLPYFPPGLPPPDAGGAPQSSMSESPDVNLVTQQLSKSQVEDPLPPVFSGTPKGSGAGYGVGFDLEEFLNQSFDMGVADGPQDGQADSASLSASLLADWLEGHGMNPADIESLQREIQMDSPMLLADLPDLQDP

[2] = compounds altering viability of human ES cells (AID 493140; call rule not given here;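 further: cells exposed to compounds for four days before counting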); details: human embryonic stem cell survival screen; stronger effect = higher value
[3] = viability loss in pontine glioma line – cell-based, SU-DIPG-IV, MIPE4.0, CellTiter-Glo, qHTS, dose response (AID 1347063; cut-off not given, nearly all actives have AC50 up to about 30 µM;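 further: compound exposure lasted 48 hours before the viability readout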); details: CellTiter-Glo ATP luminescence
[4] = compounds altering HSF1 focus formation in cells – imaging, Selleck Cancer Library (AID 1347162; in the data active means plate-normalised HSF1 focus index below about 0.46); details: human cells, HSF1 nuclear foci imaging, at 10 µM; SSMD: measured here: HSF1 foci SSMD mean; cell count: measured here: cell number; plate-normalised HSF1 focus index: stronger effect = lower value
[5] = growth inhibition, single agent or in combination, cell-based, chromothripsis tumors, cisplatin or BGB combos (AID 1671449); details: LFS_MB_P medulloblastoma cells;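 further: cells exposed for 96 hours; 0% = vehicle DMSO and 100% = killing by high DMSO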
[6] = growth inhibition, single agent and combos, cell-based, chromothripsis tumors, cisplatin or BGB combos (AID 1671450); details: HDN33 neuroblastoma cells, stronger effect = higher value;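 further: cells exposed to compound for four days; 0% = vehicle DMSO and 100% = cell killing by high DMSO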
[7] = growth inhibition, single agents and combos, ICB984, cell-based, cisplatin or BGB combos, synergistic combos for chromothripsis tumors (AID 1671451; call rule not given here;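 further: cells exposed for 96 hours before readout; 0% = vehicle DMSO and 100% = killing by high DMSO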); details: ICB984 medulloblastoma cells, drug combinations, stronger effect = higher value
[8] = growth inhibition, single agents and combos, HTB85, cell-based, BGB or cisplatin IC20 combos, synergistic combos for chromothripsis tumors (AID 1671453); details: HTB85 osteosarcoma cells, drug combinations, stronger effect = higher value;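 further: cells exposed for 96 hours before readout; 0% = vehicle DMSO and 100% = high DMSO killing control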
[9] = growth inhibition, MDA-MB-436, cell-based, BGB or cisplatin combos, synergistic combos for chromothripsis tumors (AID 1671458; call rule not given here;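 further: cells exposed for 96 hours; 0% = vehicle DMSO and 100% = killing by high DMSO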); details: MDA-MB-436 breast carcinoma growth inhibition, drug combinations, stronger effect = higher value
[10] = BT084 cell growth, single and combined drugs, ICGC_MB145, cisplatin and BGB IC40 combos (AID 1671461); details: BT084 medulloblastoma cells, drug combinations, stronger effect = higher value;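 further: cells exposed to drugs for 96 hours; 0% = vehicle DMSO and 100% = high DMSO full killing control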
[11] = RCMB18 cell growth, single agent and combined, cisplatin and BGB IC40 combos (AID 1671462); details: RCMB18 medulloblastoma cells, stronger effect = higher value;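 further: cells exposed to compound for four days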
[12] = CRL1545 cell growth, single agent and combined, cisplatin and BGB IC20 combos (AID 1671464); details: CRL1545 osteosarcoma cells, stronger effect = higher value;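 further: cells exposed to compound for 96 hours before readout; 0% = vehicle DMSO and 100% = high DMSO killing control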
[13] = measured here: with BGB IC20 combination, at 0.5 µM
[14] = measured here: with cisplatin IC20 combination, at 0.5 µM

SMILES: NC(=O)CCCCC1CCSS1 (stereo unspecified)
- luciferase signal [1]: 44 AU (inactive)

SMILES: CC(O)(P(=O)(O)O)P(=O)(O)O
- survival [2]: 4.67 (inactive)
- luciferase signal [1]: 48 AU (inactive)

SMILES: CCOC(=O)c1ccc(O)cc1
- luciferase signal [1]: 64 AU (inactive)

SMILES: CCN(CC)CCOc1ccc2c(c1)C(=O)c1cc(OCCN(CC)CC)ccc1-2
- luciferase signal [1]: 108 AU (inactive)

SMILES: O=C1OC2(c3ccc(O)cc3Oc3cc(O)ccc32)c2ccccc21
- luciferase signal [1]: 52 AU (inactive)

SMILES: Nc1nc(Cl)nc2c1ncn2[C@@H]1O[C@H](CO)[C@@H](O)[C@@H]1F
- AC50 [3]: 33.2 nM (active)
- SSMD [4]: -4.45
- cell count [4]: 7490
- plate-normalised HSF1 focus index [4]: 0.84 (inactive)
- inhibition ([5]; at 0.5 µM, stronger effect = higher value): -3.9% (inactive) and -14.3% (inactive)
- inhibition ([5]; measured here: combination with BGB IC20, at 0.005 µM): -8.83% and 6.96%
- inhibition ([5]; measured here: combination with BGB IC40, at 0.005 µM): -20.3% and 1.78%
- inhibition ([5]; measured here: combination with BGB IC40, at 0.05 µM): -15.7% and -36.2%
- inhibition ([5]; measured here: combination with cisplatin, at 0.5 µM, stronger effect = higher value): -5.98% and 57.4%
- inhibition ([5]; measured here: combination with cisplatin, at 5 µM, stronger effect = higher value): 71.4% and 96.1%
- inhibition ([6]; BGB combo, at 5 µM): 93.3% and 87.1%
- inhibition ([6]; at 0.5 µM): 73.2% (inactive) and 66.1% (inactive)
- inhibition ([6]; cisplatin combo, at 5 µM): 95.5% and 89.7%
- inhibition [6, 13]: 77.5% and 72.5%
- inhibition [6, 14]: 73.9% and 60.5%
- inhibition ([6]; single agent, at 5 µM): 90.8% and 89.8%
- inhibition ([7]; BGB IC20 combo, at 0.005 µM): -17.9% and 1.1%
- inhibition ([7]; BGB IC40 combo, at 0.005 µM): -37% and -3.72%
- inhibition ([7]; BGB IC40 combo, at 0.05 µM): 35.1% and 25%
- inhibition ([7]; at 0.5 µM): -24.6% (inactive) and -23.6% (inactive)
- inhibition ([7]; cisplatin combo, at 0.05 µM): 35.1% and 22.3%
- inhibition ([7]; cisplatin combo, at 0.5 µM): -35.6% and 1.18%
- inhibition ([7]; cisplatin combo, at 5 µM): 0.299% and -46.4%
- inhibition ([7]; measured here: 5 uM single agent, at 5 µM): -18.8% and -11.5%
- inhibition ([8]; at 0.5 µM): 75.4% (inactive) and 77.9% (inactive)
- inhibition ([8]; measured here: with BGB IC20, at 0.5 µM): 66.7% and 73.9%
- inhibition ([8]; measured here: with BGB IC20, at 5 µM): 95.1% and 90.7%
- inhibition ([8]; measured here: with cisplatin IC20, at 0.5 µM): 78% and 76.7%
- inhibition ([8]; measured here: with cisplatin IC20, at 5 µM): 97.1% and 95.9%
- inhibition ([8]; single agent, at 5 µM): 96.4%
- inhibition ([9]; at 0.5 µM): 45.3% (inactive) and 53.2% (inactive)
- inhibition ([9]; measured here: BGB combination, at 0.5 µM): 39.5% and 52%
- inhibition ([9]; measured here: BGB combination, at 5 µM): 65.6% and 67.5%
- inhibition ([9]; measured here: cisplatin combination, at 0.5 µM): 40.6% and 46.8%
- inhibition ([9]; measured here: cisplatin combination, at 5 µM): 87% and 90.6%
- inhibition ([10]; at 0.5 µM): 25.8% (inactive) and 24.8% (inactive)
- inhibition ([10]; cisplatin combination, at 0.5 µM): 61.9% and 62.5%
- inhibition ([10]; cisplatin combination, at 5 µM): 70.1% and 80%
- inhibition ([10]; measured here: BGB IC40 combination 0.05 uM, at 0.05 µM): -13.2% and 17.9%
- inhibition ([10]; single agent, at 5 µM): -3.16% and -6.18%
- inhibition ([11]; at 0.5 µM): 16.9% (inactive) and 18.5% (inactive)
- inhibition ([11]; cisplatin combo, at 5 µM): 84.3% and 94.2%
- inhibition ([11]; measured here: BGB IC40 combination, at 0.05 µM): -16.1% and -7.68%
- inhibition ([11]; measured here: combination with cisplatin, at 0.5 µM): 83.1% and 66%
- inhibition ([11]; single agent, at 5 µM): 9.06% and 45.4%
- inhibition ([12]; at 0.5 µM): 7.42% (inactive) and 10.4% (inactive)
- inhibition [12, 13]: 24% and 34.6%
- inhibition [12, 14]: -0.869% and -3.42%
- inhibition ([12]; single agent, at 0.05 µM): 30.6% and -23.9%
- inhibition ([12]; single agent, at 5 µM): 97.1% and 92.1%
